From the supplement of paper PMC8728848
This is one part of a sample in which the strongest signals are shown more often than they occur.

How the values were obtained:
Experiment in all cases: glycan array binding signal (z-score within array); higher = stronger binding
Details in all cases: glycan notation: IUPAC condensed, linker removed
[1] = molecular target: Fuc(a1-2)Gal(b1-4)GlcNAc(b1-6)GalNAc
Outline: (§1)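 The binding signal is a Z-score computed within each array. Data were drawn from 3228 arrays in the Consortium for Functional Glycomics database, restricted to those with a known protein sequence. Scores were averaged over arrays of the same protein sequence at different concentrations or buffers, and over linkers, and negative values can be taken as non-binding.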

[2] = molecular target: Fuc(a1-2)[Gal(a1-3)]Gal(b1-3)GalNAc
Outline: as §1

[3] = molecular target: Fuc(a1-2)[Gal(a1-3)]Gal(b1-3)GlcNAc
Outline: as §1

[4] = molecular target: Fuc(a1-2)[Gal(a1-3)]Gal(b1-3)GlcNAc(b1-2)Man(a1-3)[Fuc(a1-2)[Gal(a1-3)]Gal(b1-3)GlcNAc(b1-2)Man(a1-6)]Man(b1-4)GlcNAc(b1-4)[Fuc(a1-6)]GlcNAc
Outline: as §1

[5] = molecular target: Fuc(a1-2)[Gal(a1-3)]Gal(b1-4)GlcNAc(b1-3)[Fuc(a1-2)[Gal(a1-3)]Gal(b1-4)GlcNAc(b1-6)]GalNAc
Outline: as §1

[6] = molecular target: Fuc(a1-2)[GalNAc(a1-3)]Gal(b1-4)GlcNAc(b1-3)[Fuc(a1-2)[GalNAc(a1-3)]Gal(b1-4)GlcNAc(b1-6)]GalNAc
Outline: as §1

[7] = molecular target: Fuc(a1-3)[Gal(b1-4)]GlcNAc(b1-3)Gal(b1-4)[Fuc(a1-3)]GlcNAc(b1-3)Gal(b1-4)[Fuc(a1-3)]GlcNAc
Outline: as §1

[8] = molecular target: Gal(a1-3)Gal(b1-3)[Fuc(a1-4)]GlcNAc(b1-2)Man(a1-3)[Gal(a1-3)Gal(b1-3)[Fuc(a1-4)]GlcNAc(b1-2)Man(a1-6)]Man(b1-4)GlcNAc(b1-4)GlcNAc
Outline: as §1

[9] = molecular target: Gal(b1-3)GalNAc(b1-3)Gal(a1-4)Gal(b1-4)Glc
Outline: as §1

[10] = molecular target: Gal(b1-3)GlcNAc(a1-3)Gal(b1-4)GlcNAc
Outline: as §1

[11] = molecular target: Gal(b1-3)GlcNAc(b1-2)Man(a1-3)[GlcNAc(b1-4)][Gal(b1-3)GlcNAc(b1-2)Man(a1-6)]Man(b1-4)GlcNAc(b1-4)GlcNAc
Outline: as §1

[12] = molecular target: Gal(b1-3)GlcNAc(b1-3)Gal(b1-4)Glc
Outline: as §1

[13] = molecular target: Gal(b1-3)[Fuc(a1-4)]GlcNAc(b1-2)Man
Outline: as §1

[14] = molecular target: Gal(b1-3)[Neu5Ac(a2-6)]GlcNAc(b1-4)Gal(b1-4)Glc
Outline: as §1

Gal(b1-4)GlcNAc = molecular target: Gal(b1-4)GlcNAc
Outline: as §1

[15] = molecular target: Gal(b1-4)GlcNAc(b1-2)Man(a1-6)[GlcNAc(b1-2)Man(a1-3)]Man(b1-4)GlcNAc(b1-4)GlcNAc
Outline: as §1

[16] = molecular target: Gal(b1-4)GlcNAc(b1-2)[Gal(b1-4)GlcNAc(b1-4)]Man(a1-3)[GlcNAc(b1-4)][Gal(b1-4)GlcNAc(b1-2)Man(a1-6)]Man(b1-4)GlcNAc(b1-4)GlcNAc
Outline: as §1

[17] = molecular target: Gal(b1-4)GlcNAc(b1-3)Gal(b1-4)GlcNAc(b1-3)Gal(b1-4)GlcNAc(b1-2)Man(a1-3)[Gal(b1-4)GlcNAc(b1-3)Gal(b1-4)GlcNAc(b1-3)Gal(b1-4)GlcNAc(b1-2)Man(a1-6)]Man(b1-4)GlcNAc(b1-4)[Fuc(a1-6)]GlcNAc
Outline: as §1

[18] = molecular target: Gal(b1-4)GlcNAc(b1-3)Gal(b1-4)GlcNAc(b1-3)Gal(b1-4)GlcNAc(b1-3)Gal(b1-4)GlcNAc(b1-2)Man(a1-3)[Gal(b1-4)GlcNAc(b1-3)Gal(b1-4)GlcNAc(b1-3)Gal(b1-4)GlcNAc(b1-3)Gal(b1-4)GlcNAc(b1-2)Man(a1-6)]Man(b1-4)GlcNAc(b1-4)[Fuc(a1-6)]GlcNAc
Outline: as §1

[19] = molecular target: Gal(b1-4)GlcNAc(b1-3)Gal(b1-4)GlcNAc(b1-3)Gal(b1-4)GlcNAc(b1-3)Gal(b1-4)GlcNAc(b1-2)[Gal(b1-4)GlcNAc(b1-3)Gal(b1-4)GlcNAc(b1-3)Gal(b1-4)GlcNAc(b1-3)Gal(b1-4)GlcNAc(b1-6)]Man(a1-6)[Gal(b1-4)GlcNAc(b1-3)Gal(b1-4)GlcNAc(b1-3)Gal(b1-4)GlcNAc(b1-3)Gal(b1-4)GlcNAc(b1-2)Man(a1-3)]Man(b1-4)GlcNAc(b1-4)[Fuc(a1-6)]GlcNAc
Outline: as §1

[20] = molecular target: Gal(b1-4)GlcNAc(b1-3)Gal(b1-4)GlcNAc(b1-3)Gal(b1-4)GlcNAc(b1-3)Gal(b1-4)GlcNAc(b1-3)Gal(b1-4)GlcNAc(b1-2)Man(a1-3)[Gal(b1-4)GlcNAc(b1-3)Gal(b1-4)GlcNAc(b1-3)Gal(b1-4)GlcNAc(b1-3)Gal(b1-4)GlcNAc(b1-3)Gal(b1-4)GlcNAc(b1-2)Man(a1-6)]Man(b1-4)GlcNAc(b1-4)[Fuc(a1-6)]GlcNAc
Outline: as §1

Gal(b1-6)Gal = molecular target: Gal(b1-6)Gal
Outline: as §1

Gal3S(b1-3)GalNAc = molecular target: Gal3S(b1-3)GalNAc
Outline: as §1

[21] = molecular target: Gal3S(b1-4)[Fuc(a1-3)]Glc6S
Outline: as §1

Gal6S(b1-4)Glc = molecular target: Gal6S(b1-4)Glc
Outline: as §1

Gal6S(b1-4)GlcNAc6S = molecular target: Gal6S(b1-4)GlcNAc6S
Outline: as §1

GalNAc(b1-4)GlcNAc6S = molecular target: GalNAc(b1-4)GlcNAc6S
Outline: as §1

Glc(a1-6)Glc(a1-6)Glc = molecular target: Glc(a1-6)Glc(a1-6)Glc
Outline: as §1

GlcA(b1-3)Gal = molecular target: GlcA(b1-3)Gal
Outline: as §1

[22] = molecular target: GlcNAc(a1-4)Gal(b1-4)GalNAc
Outline: as §1

[23] = molecular target: GlcNAc(b1-2)Man(a1-3)[GlcNAc(b1-4)][GlcNAc(b1-2)Man(a1-6)]Man(b1-4)GlcNAc(b1-4)[Fuc(a1-6)]GlcNAc
Outline: as §1

[24] = molecular target: GlcNAc(b1-2)[GlcNAc(b1-4)]Man(a1-3)[GlcNAc(b1-4)][GlcNAc(b1-2)Man(a1-6)]Man(b1-4)GlcNAc(b1-4)GlcNAc
Outline: as §1

[25] = molecular target: GlcNAc(b1-2)[GlcNAc(b1-6)]Man(a1-6)[GlcNAc(b1-2)Man(a1-3)]Man(b1-4)GlcNAc(b1-4)[Fuc(a1-6)]GlcNAc
Outline: as §1

[26] = molecular target: GlcNAc(b1-3)Gal(b1-4)GlcNAc(b1-2)[GlcNAc(b1-3)Gal(b1-4)GlcNAc(b1-6)]Man(a1-6)[GlcNAc(b1-3)Gal(b1-4)GlcNAc(b1-2)Man(a1-3)]Man(b1-4)GlcNAc(b1-4)GlcNAc
Outline: as §1

[27] = molecular target: GlcNAc(b1-3)Gal(b1-4)GlcNAc(b1-3)Gal(b1-4)GlcNAc(b1-2)Man(a1-3)[GlcNAc(b1-3)Gal(b1-4)GlcNAc(b1-3)Gal(b1-4)GlcNAc(b1-2)Man(a1-6)]Man(b1-4)GlcNAc(b1-4)GlcNAc
Outline: as §1

[28] = molecular target: GlcNAc(b1-3)Gal(b1-4)GlcNAc(b1-3)[GlcNAc(b1-3)Gal(b1-4)GlcNAc(b1-3)]GalNAc
Outline: as §1

Kdn(a2-6)Gal(b1-4)GlcNAc = molecular target: Kdn(a2-6)Gal(b1-4)GlcNAc
Outline: as §1

[29] = molecular target: Neu5Ac(a2-3)Gal(b1-3)GlcNAc(b1-6)GalNAc
Outline: as §1

[30] = molecular target: Neu5Ac(a2-3)Gal(b1-3)GlcNAc6S
Outline: as §1

[31] = molecular target: Neu5Ac(a2-3)Gal(b1-3)[Neu5Ac(a2-6)]GlcNAc(b1-3)[Fuc(a1-3)[Gal(b1-4)]GlcNAc(b1-6)]Gal(b1-4)Glc
Outline: as §1

Neu5Ac(a2-3)Gal(b1-4)Glc = molecular target: Neu5Ac(a2-3)Gal(b1-4)Glc
Outline: as §1

[32] = molecular target: Neu5Ac(a2-3)Gal(b1-4)GlcNAc(b1-3)Gal(b1-3)GlcNAc
Outline: as §1

[33] = molecular target: Neu5Ac(a2-3)Gal(b1-4)GlcNAc(b1-6)[Gal(b1-3)]GalNAc
Outline: as §1

Neu5Ac(a2-3)GalNAc = molecular target: Neu5Ac(a2-3)GalNAc
Outline: as §1

[34] = molecular target: Neu5Ac(a2-6)Gal(b1-4)GlcNAc(b1-2)Man(a1-3)Man(b1-4)GlcNAc(b1-4)GlcNAc
Outline: as §1

[35] = molecular target: Neu5Ac(a2-8)Neu5Ac(a2-3)Gal(b1-3)GalNAc(b1-4)[Neu5Ac(a2-8)Neu5Ac(a2-3)]Gal(b1-4)Glc
Outline: as §1

[36] = molecular target: Neu5Ac(a2-8)Neu5Ac(a2-8)Neu5Ac
Outline: as §1

[37] = molecular target: Neu5Gc(a2-3)Gal(b1-4)GlcNAc
Outline: as §1

B1: Sebin1 (Coprinopsis cinerea), A8PEE3 (protein)
chain: MTSPFYAHIHNVQDDNTWRFTLIFANRATADEWWRAISEAPANTSIAKSITRVTPQYYTHDVNIWNIWNFFADGNIKSISERFRGRLFIVLENDRGGRGITVIPPVPIVDHVSGNWFYIRSKTAPHLFWYYDERRSSIYASKEKRTRFKISIRNPSSQTPKNAIMINTDDVTIHIKENLYVGVDNNLGHIIPTRAYRTFKFGELESGAIAGFDVVENIEERCSSTFDGASLSISGPDSSSPGEPWELV
glycan array binding signal (z-score) [1]: 4.71
glycan array binding signal (z-score) [2]: -0.147
glycan array binding signal (z-score) [3]: -0.29
glycan array binding signal (z-score) [4]: 2.8
glycan array binding signal (z-score) [5]: 3.52
glycan array binding signal (z-score) [6]: 1.28
glycan array binding signal (z-score) [7]: -0.039
glycan array binding signal (z-score) [8]: 2.45
glycan array binding signal (z-score) [9]: 0.187
glycan array binding signal (z-score) [10]: -0.485
glycan array binding signal (z-score) [11]: 2.39
glycan array binding signal (z-score) [12]: -0.671
glycan array binding signal (z-score) [13]: 0.391
glycan array binding signal (z-score) [14]: 0.647
glycan array binding signal (z-score) (Gal(b1-4)GlcNAc): -0.703
glycan array binding signal (z-score) [15]: -0.684
glycan array binding signal (z-score) [16]: 0.136
glycan array binding signal (z-score) [17]: 13.4
glycan array binding signal (z-score) [18]: 6.4
glycan array binding signal (z-score) [19]: 2.44
glycan array binding signal (z-score) [20]: 2.62
glycan array binding signal (z-score) (Gal(b1-6)Gal): 0.332
glycan array binding signal (z-score) (Gal3S(b1-3)GalNAc): -0.501
glycan array binding signal (z-score) [21]: 0.696
glycan array binding signal (z-score) (Gal6S(b1-4)Glc): 0.006
glycan array binding signal (z-score) (Gal6S(b1-4)GlcNAc6S): 0.222
glycan array binding signal (z-score) (GalNAc(b1-4)GlcNAc6S): 0.053
glycan array binding signal (z-score) (Glc(a1-6)Glc(a1-6)Glc): -0.354
glycan array binding signal (z-score) (GlcA(b1-3)Gal): -0.505
glycan array binding signal (z-score) [22]: -0.32
glycan array binding signal (z-score) [23]: -0.296
glycan array binding signal (z-score) [24]: 2.33
glycan array binding signal (z-score) [25]: -0.058
glycan array binding signal (z-score) [26]: -0.792
glycan array binding signal (z-score) [27]: 0.145
glycan array binding signal (z-score) [28]: -0.696
glycan array binding signal (z-score) (Kdn(a2-6)Gal(b1-4)GlcNAc): -0.282
glycan array binding signal (z-score) [29]: -0.335
glycan array binding signal (z-score) [30]: -0.146
glycan array binding signal (z-score) [31]: -0.727
glycan array binding signal (z-score) (Neu5Ac(a2-3)Gal(b1-4)Glc): 3.86
glycan array binding signal (z-score) [32]: -0.415
glycan array binding signal (z-score) [33]: 2.49
glycan array binding signal (z-score) (Neu5Ac(a2-3)GalNAc): -0.458
glycan array binding signal (z-score) [34]: -0.4
glycan array binding signal (z-score) [35]: -0.152
glycan array binding signal (z-score) [36]: -0.546
glycan array binding signal (z-score) [37]: -0.074
